Values joined by “and” are separate entries in the source; they are usually repeats but may differ in a detail not shown here. Equal values may be shown once.
Columns and labels:
Type in all cases: functional
[1] = molecular target: Solute carrier family 2, facilitated glucose transporter member 1 (Homo sapiens) (UniProt P11166); test: ST_JUDE_LEISH: Cytotoxicity at 2uM final concentration against transgenic Leishmania Mexicana promastigotes LmGLUT1 that are glucose transport deficient and complemented with the human glucose transporter GLUT1. Activity is measured by DNA content using SYBR green in vitro
[2] = molecular target: Hexose transporter 1 (Plasmodium falciparum) (UniProt O97467); test: ST_JUDE_LEISH: Cytotoxicity at 2uM final concentration against transgenic Leishmania Mexicana promastigotes LmPfHT that are glucose transport deficient and complemented with the Plasmodium falciparum hexose transporter. Activity is measured by DNA content using SYBR green in vitro
[3] = molecular target: Glucose transporter (Leishmania mexicana) (UniProt O61059); test: ST_JUDE_LEISH: Cytotoxicity at 2uM final concentration against transgenic Leishmania Mexicana promastigotes LmGT2 that are glucose transport deficient and complemented with the L. Mexicana glucose transporter 2. Activity is measured by DNA content using SYBR green in vitro

Solute carrier family 2, facilitated glucose transporter member 1 (Homo sapiens), sequence (P11166 whole entry): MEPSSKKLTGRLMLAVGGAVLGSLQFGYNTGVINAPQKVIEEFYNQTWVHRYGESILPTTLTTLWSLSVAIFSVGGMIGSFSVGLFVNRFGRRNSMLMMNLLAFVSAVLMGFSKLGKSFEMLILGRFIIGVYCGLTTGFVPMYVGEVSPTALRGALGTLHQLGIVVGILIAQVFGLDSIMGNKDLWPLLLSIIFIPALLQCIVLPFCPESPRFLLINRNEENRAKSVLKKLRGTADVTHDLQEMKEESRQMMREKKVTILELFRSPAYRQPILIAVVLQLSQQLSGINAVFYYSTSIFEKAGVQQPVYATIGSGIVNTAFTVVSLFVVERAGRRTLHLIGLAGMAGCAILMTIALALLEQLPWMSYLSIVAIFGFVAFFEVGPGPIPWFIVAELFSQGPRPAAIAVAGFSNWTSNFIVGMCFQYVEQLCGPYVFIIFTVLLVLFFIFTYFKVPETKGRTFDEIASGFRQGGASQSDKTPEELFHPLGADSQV

| SMILES | inhibition [1] | inhibition [2] | inhibition [3] |
| --- | --- | --- | --- |
| CCOC(=O)NC1=NC(C)(C)N(OCc2cccc3c2ccc2ccccc23)C(NC(=O)OCC)=N1 | 10.7% | 11.1% | 10.3% |
| CCN1CCN(Cc2c(O)ccc3c(=O)c(Oc4cc(C)cc(C)c4)c(C(F)(F)F)oc23)CC1 | 75.7% | 73.3% | 54.5% |
| CN(c1ccc(C(=O)N[C@@H](CCC(=O)O)C(=O)O)cc1)S(=O)(=O)c1ccc2nc(N)[nH]c(=O)c2c1 | 2.98% | -0.77% | 0.27% |
| COc1ccc(NC(=O)NC2CCN(CCCCCNC(=O)/C=C/c3ccc(Cl)c(Cl)c3)CC2)cc1 | -1.04% | -0.81% | -2.52% |
| CC(C)(C)c1ccc(-c2cc(C(=O)N[C@@H](CO)C(=O)O)on2)cc1.CC(C)(C)c1ccc(-c2nocc2C(=O)N[C@@H](CO)C(=O)O)cc1 | 4.07% | 3.4% | 6.48% |
| Cc1ccc(Nc2nc(-c3ccccn3)cs2)nc1 | 75.7% | 65.5% | 69.3% |
| O=S(=O)(NCCN1CCCC1)c1ccc(-c2ccc(CNCc3ccc(F)cc3)cc2)cc1F | 5.72% | 5.82% | 3.28% |
| CS(=O)(=O)c1cc2c(Nc3ccc(N4CCOCC4)cc3)c(C(N)=O)cnc2cc1Br | 4.41% | 1.07% | 3.69% |
| O=c1ccc2ccc(F)c3c2n1CC3CN1CCC(NCc2cccc(-c3ccccc3F)c2)CC1 (stereo not drawn) | 19.1% | 22.3% | 11.4% |
| Cc1cccc2nc(-c3ccc(-c4ccc(CNCc5cnn(-c6ccccc6)n5)cc4)cc3)[nH]c12 | 1.08% | 1.39% | 1.19% |
| CN1CCC(NCCS(=O)(=O)c2cccc(Nc3ccc(-c4cccc(F)c4)cn3)c2)CC1 | 0.4% | 0.91% | -0.71% |
| Cc1cc(N2CCCC2)nc(Nc2ccc(NC(=O)Cc3ccccc3)cc2)n1 | 88.4% | 95.2% | 72.3% |
| O=C(Nc1ccccc1)c1ccc(-c2cc3ccncc3cc2OC2CCNCC2)s1 | -3.12% | 3.86% | -3.49% |
| COc1ccc2nc(C)cc(Nc3ccc(Oc4ccc(Cl)c5ccccc45)c(Cl)c3)c2c1 | 12.8% | 10.2% | 5.43% |
| NC1CCCN(Cc2ccc(-c3cccc(-c4nc5ccccc5[nH]4)c3)cc2)C1 (stereo not drawn) | 3.53% | 4.34% | 4.25% |
| COc1ccc2c(=NN=Cc3ccc(OC)c4ccccc34)cc(C)[nH]c2c1 | 0.09% | 1.71% | 1.11% |
| CC(C)[C@H](NC(=O)c1c(CN2CCC(N3CCCCC3)CC2)c(-c2ccccc2)nc2cc(O)ccc12)c1ccccc1 | 2.26% | 1.22% | 0.91% |
| COc1cc2nc(N3CCC(C(N)=O)CC3)nc(NCc3ccccc3)c2cc1OC | 3.29% | 1.29% | 0.48% |
| CCCCNC[C@@H](O)[C@H](Cc1ccccc1)NC(=O)c1cc(NCC)cc(N2CCCCS2(=O)=O)c1 | 4.19% | 2.9% | 3.45% |
| NC(=O)c1cnc2cc(-c3ccncc3)cc(Nc3ccc(NC(=O)C4CCCCC4)cc3)c2c1 | 2.17% | 2.89% | 1.29% |
| CCN(CC)CCCN(C(=O)c1cc2c(C)nn(-c3ccccc3)c2s1)c1nc(-c2ccc(OC)cc2)cs1 | 10.5% | 9.13% | 8.72% |
| Cn1c(NC2CCN(CC3CCN(C(=O)/C=C/c4ccc(Cl)c(Cl)c4)CC3)CC2)nc2ccccc21 | 49.9% | 13.8% | 81.9% |
| Oc1c(Cl)cc(Nc2nccc(Nc3ccc(Oc4ccccc4)cc3)n2)cc1Cl | 4.19% | 4.44% | 1.16% |
| CC(C)CN1CCN(CCNc2c3ccccc3nc3ccccc23)CC1 | 83% | 83.1% | 81.3% |

| SMILES | inhibition [1] | inhibition [2] | inhibition [3] |
| --- | --- | --- | --- |
| CC(C)Cc1cn(-c2nc(-c3nc4ccccc4[nH]3)cs2)c2ccncc12 | 4.69% | 6.3% | 3.29% |
| CCN(CCCN1CCCCC1)c1nc(C)cc(Nc2ccc(Cl)cc2)n1 | 0.5% | -0.38% | 1.1% |
| CCN(CC)CCN(Cc1ccc(-c2ccc(C(F)(F)F)cc2)cc1)C(=O)Cn1c(CCc2ccc(F)cc2)nc(=O)c2ccccc21 | 2.98% | 2.96% | 3.33% |
| O=c1cc(NCCCNCc2cc3c(Cl)cc(Cl)cc3[nH]2)[nH]c2ccccc12 | -0.67% | -0.16% | -0.14% |
| OCc1ccc2nc3c(cc2c1)-c1cccc2cccc-3c12 | 3.6% | 1.82% | 2.11% |
| CC(C)COc1ccc(Cl)cc1Cc1ccc(-c2nc3cc(F)c(F)cc3[nH]2)o1 | 3.02% | 1.87% | 1.02% |
| O=C(/C=C/c1ccc(Cl)c(Cl)c1)NCCCCCN1CCC(C(=O)Nc2ccc(F)c(Cl)c2)CC1 | 4.66% | 1.87% | 1.53% |
| FC(F)(F)c1ccc2[nH]c(-c3ccc(-c4cccc(CNCCc5ccncc5)c4)s3)nc2c1 | 0.52% | 1.67% | 5.33% |
| COc1ccc(-c2cccc(NC(=O)c3cccc(Cl)c3)c2)cc1CN1CCCN(C)CC1 | 11.4% | 12% | 11.7% |
| O=C(CCc1c[nH]cn1)Nc1ccc(-c2ccc(-c3nc4cc(F)ccc4[nH]3)cc2)cc1 | 1.4% | 1.73% | 1.81% |
| Nc1nccc2ccc(-c3ccc(OCc4ccccc4)cc3)cc12 | 0.87% | 2.36% | 1.39% |
| CCc1cccc2c(C#N)cn(CC(=O)Nc3ccc(OC)cc3)c12 | 0.84% | 3.26% | 1.27% |
| CC(C)CNCc1ccc(-c2ccccc2CNC2CCN(Cc3ccccc3)CC2)cc1 | 7.04% | 7.66% | 5.95% |
| O=C(Nc1ccccc1)c1cccc(Nc2nccc(Nc3ccc(Oc4ccccc4)cc3)n2)c1 | 0.65% | 1.07% | 0.87% |
| Fc1ccc2ncc(Cl)c(CCN3CCC(NCc4cc5c(cn4)OCCO5)CC3)c2c1 | 11% | 11.7% | -0.41% |
| CCc1nnc2sc(-c3cccc(NC(=O)c4ccc(C)c([N+](=O)[O-])c4)c3)nn12 | 7.69% | 3.97% | 2.48% |
| COc1cccc(OC)c1C(=O)N1CCC2(CC1)C(=O)N(CC(=O)NC1CCCCC1)CN2c1ccccc1 | 0.35% | 4.45% | 3.89% |
| CCCCCCCCCN1CC[C@@H](CCCc2ccnc3ccc(O)cc23)[C@@H](CC)C1 | -2.45% | -2.37% | -1.91% |
| Nc1nc(N)c2c(Cc3ccccc3)cccc2n1 | 0.09% | 4.13% | 2.02% |
| Oc1ccccc1CN(CCCN(Cc1ccccn1)Cc1ccccc1O)Cc1ccccn1 | 4.2% | 3.15% | 4.96% |
| O=C(CC(=O)C(F)(F)F)c1ccccc1[N+](=O)[O-] | 0.17% | 3.36% | -1.14% |
| N=C(N)NCCN(Cc1ccccc1)c1ccccc1 | 2.42% | 1.13% | 2.3% |
| CCc1c[nH]c2c(N3CCCCC3=O)cc(C(=O)N[C@@H](Cc3ccccc3)[C@H](O)CNCc3cccc(OC)c3)cc12 | -0.8% | -2.31% | 0.87% |
| FC(F)(F)c1cccc2c(NN=Cc3ccccc3)ccnc12 | 2.7% | 2.21% | 1.42% |

| SMILES | inhibition [1] | inhibition [2] | inhibition [3] |
| --- | --- | --- | --- |
| Cc1ccc(C)c2sc(N(CCCn3ccnc3)C(=O)C=Cc3cccs3)nc12 | 1.74% | 2.3% | -1.56% |
| CCOc1cc2ncnc(Nc3ccc(OCc4ccccc4F)c(Cl)c3)c2cc1OCC | -0.1% | 2.22% | 0.76% |
| COc1ccc(CNC2Cc3ccccc3C2)cc1-c1cccc(S(=O)(=O)NCCN2CCCC2)c1 | 4.54% | 1.69% | 3.08% |
| Cc1ccc(Nc2nccc(N(C)c3ccc4c(c3)nc(NC(=O)Cc3ccc(Cl)c(Cl)c3)n4C)n2)cc1S(N)(=O)=O | 6.81% | 11.6% | 5.64% |
| COc1cc(/C=C/C(=O)NC2CCC(N3CCC(c4ccccc4C)CC3)CC2)cc(OC)c1 (stereo not drawn) | -0.75% | -0.16% | 0.77% |
| Cc1ccc(NC(=O)c2cccc(CN3CCCN(Cc4cccc(O)c4)CC3)c2)cc1F | 7.48% | 8.09% | 1.34% |
| COc1cc(Nc2nccc(N3CCC(NC(=O)C(C)c4ccc(Cl)cc4)C3)n2)cc(OC)c1OC (stereo not drawn) | 0.95% | -0.55% | 1.19% |
| CCN(CC)/C(=N/C(=N)NCc1ccc(Cl)cc1Cl)NCCCCCCN/C(=N\C(=N)NCc1ccc(Cl)cc1Cl)N(CC)CC | 1.61% | 1.69% | 1.51% |
| FC(F)(F)c1ccc2[nH]c(-c3cccc(-c4cccc(CNCCc5ccncc5)c4)c3)nc2c1 | 4.96% | 4.69% | 5.06% |
| COc1cccc(-c2cccc(NC(=O)C3CCN(Cc4ccc(O)cc4)CC3)c2)c1 | 0.86% | 0.59% | -5.2% |
| N=C(N)c1ccc(NCc2cccc(C(=O)O)c2)cc1 | 1.02% | 1.06% | 3.66% |
| CCCCc1cc(NC2CCN(C)CC2)nc(Nc2ccccc2)n1 | 10.5% | 8.07% | 8.76% |
| CCC(CC(NCCCCNC(=O)c1ccc(NC(=O)c2ccc(Cl)cc2)cc1)c1ccccc1)c1ccccc1OC (stereo not drawn) | 1.72% and 1.8% | 1.83% and 1.71% | 1.46% and -1.08% |
| c1ccn2c(-c3ncnc(NCc4ccc5c(c4)CCO5)n3)cnc2c1 | 1% | 1.45% | 0.24% |
| CCNc1cc(CC)nc(Nc2ccc(C)cc2)n1 | 33.4% | 28.9% | 17.9% |
| COC(=O)c1cccc(CNCc2ccc(-c3ccc(-c4nc5cc(F)ccc5[nH]4)s3)cc2)c1 | 2.57% | 0.36% | 1.42% |
| Cn1c(N)c(C(=O)CSc2ncc(-c3ccc(F)cc3)n2Cc2ccccc2)c(=O)n(C)c1=O | 2.53% | 1.62% | 3.15% |
| O=C(Nc1ccc(Cl)c(C(F)(F)F)c1)Nc1ccc(Cl)c(C(F)(F)F)c1 | 0.91% | 1.04% | 2.07% |
| CC(C)(C)c1ccc(C(=O)N2CCC3(CC2)C(=O)N(CC(=O)NCC2CCCO2)CN3c2ccccc2)cc1 (stereo not drawn) | 0.44% | 4.61% | 0.02% |
| Cc1cc(N2CCCC2)nc(Nc2ccc(NC(=O)C(C)(C)C)cc2)n1 | 0.4% | 2.7% | -0.65% |
| COc1ccc(/C=C/C(=O)NCCCCCN2CCC(c3c[nH]c4ccccc34)CC2)cc1O | 12.1% | 9.97% | 7.57% |
| O=C(c1ccc(-c2ccc(-c3nc4cc(C(F)(F)F)ccc4[nH]3)s2)cc1)N1CCCCC1CN1CCC(O)C1 (stereo not drawn) | 7.23% | 5.1% | 2.98% |
| c1ccc2[nH]c(-c3ccc(-c4ccc(CN5CCN(c6ccncc6)CC5)cc4)s3)nc2c1 | 6.21% | 6.05% | 1.74% |
